# Among all 330,000 compounds or so, about 650 (0.2%) were called active. This excerpt belongs to a sample that is enriched for actives. A number with no mark means an inactive call. Rule as the data show it: active = inhibition above about 50%; inactive = the rest.
# Biological target: Integrin alpha-4 (Homo sapiens) (UniProt P13612)
# Assay: VLA-4 integrin binding inhibitors – MLPCN library, flow cytometry, VLA-4 expressing cells, VLA-4 allosteric modulator project, primary screen (AID 2557)
# Conditions: ligand binding flow cytometry, hits give high values, about 7 µM as worked out from the volumes in the protocol
# Sequence of Integrin alpha-4 (Homo sapiens) (P13612 whole entry, looked up): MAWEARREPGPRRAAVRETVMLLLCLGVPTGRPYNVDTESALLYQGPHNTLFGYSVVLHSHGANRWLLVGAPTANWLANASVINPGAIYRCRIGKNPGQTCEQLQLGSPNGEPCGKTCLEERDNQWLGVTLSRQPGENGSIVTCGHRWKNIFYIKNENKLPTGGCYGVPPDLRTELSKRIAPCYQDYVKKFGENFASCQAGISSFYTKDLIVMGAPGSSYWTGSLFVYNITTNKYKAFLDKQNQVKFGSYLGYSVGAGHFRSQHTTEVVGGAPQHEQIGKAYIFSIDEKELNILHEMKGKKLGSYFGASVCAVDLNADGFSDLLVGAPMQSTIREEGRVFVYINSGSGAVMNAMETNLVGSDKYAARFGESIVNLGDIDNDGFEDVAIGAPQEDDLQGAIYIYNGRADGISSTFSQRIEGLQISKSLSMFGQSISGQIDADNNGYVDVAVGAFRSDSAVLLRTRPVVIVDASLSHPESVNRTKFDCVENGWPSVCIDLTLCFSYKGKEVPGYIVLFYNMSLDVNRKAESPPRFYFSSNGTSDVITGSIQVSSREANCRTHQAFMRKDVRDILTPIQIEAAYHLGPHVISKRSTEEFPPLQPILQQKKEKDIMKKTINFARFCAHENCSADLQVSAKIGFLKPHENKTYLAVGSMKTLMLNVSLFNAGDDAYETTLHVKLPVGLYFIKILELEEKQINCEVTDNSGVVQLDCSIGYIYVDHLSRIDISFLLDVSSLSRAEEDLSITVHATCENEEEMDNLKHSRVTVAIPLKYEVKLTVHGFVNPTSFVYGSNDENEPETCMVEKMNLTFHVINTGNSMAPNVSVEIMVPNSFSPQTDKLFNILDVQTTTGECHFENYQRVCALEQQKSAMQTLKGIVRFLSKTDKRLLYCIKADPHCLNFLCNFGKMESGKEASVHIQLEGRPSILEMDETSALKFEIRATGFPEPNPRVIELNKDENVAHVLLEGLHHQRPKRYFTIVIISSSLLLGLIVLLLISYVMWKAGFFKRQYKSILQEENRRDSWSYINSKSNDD
row,SMILES,inhibition
1,Cc1ccc(C)c(N2CCN(C(=O)CCc3nc4ccccc4[nH]3)CC2)c1,8.4%
2,CCOC(=O)NC(=O)CSc1nnc(SCCC(=O)O)s1,-3.59%
3,COC(=O)c1cc(NS(=O)(=O)c2ccc3c(c2)c(=O)n(C)c(=O)n3C)cc(C(=O)OC)c1,-0.04%
4,O=C(Nc1ccc(Br)cc1)C1CCC(=O)N1Cc1ccccc1Cl (configuration not stated),28.5%
5,Cc1ccccc1CN1CCNC(=O)C1CC(=O)NCCC1=CCCCC1 (configuration not stated),-8.93%
6,CCCCn1c(N)c(N(CCC(C)C)C(=O)COC(=O)c2cccnc2OCC)c(=O)[nH]c1=O,-4.24%
7,O=C(CN(C(=O)c1nsc(Cl)c1Cl)c1cccc(F)c1)NC1CCCC1,5.34%
8,COc1ccccc1/C=C/C(=O)OCC(=O)NC1CCCCCC1,9.38%
9,COc1ccccc1NC(=O)c1cc(Cl)nnc1Cl,50.6% (active)
10,COc1ccc(-c2cc(C(=O)N3CCN(Cc4ccc5c(c4)OCO5)CC3)on2)cc1OC,4.54%
11,COC(=O)N/N=C/c1c[n+]([O-])c2ccccc2[n+]1[O-],52.6% (active)
12,COC(=O)[C@@H]1C[C@@]2(O)[C@@H](O)[C@@H](O)[C@@H](O)C[C@H]2N1Cc1ccc(C)s1,23.4%
13,O=C(COC(=O)c1ccc2ncsc2c1)Nc1ccc(Cl)cc1,-15.8%
14,COCCCn1c(-c2cccs2)nc2nc3ccccc3nc21,-3.42%
15,Cc1ccc(OCC(=O)NNC(=S)NCc2ccccc2)cc1,-4.04%
16,Cc1c(NC(=O)c2c([N+](=O)[O-])cnn2C)c(=O)n(-c2ccccc2)n1C,17.6%
17,COc1cccc(-c2cccc(NC(=O)C3CCN(C4CCC4)CC3)c2)c1,58.8% (active)
18,Cc1nn(Cc2ccc(Cl)c(Cl)c2)c(C)c1NC(=O)c1cc(C2CC2)on1,55% (active)
19,NC(=O)c1ccsc1NC(=O)c1ccco1,-45.2%
20,Cc1nc2ccccc2c(=O)n1NC(=O)c1ccc(Cl)c([N+](=O)[O-])c1,8.96%
21,Cc1nc(NC(=O)C2CCCCC2)sc1C,3.52%
22,Cn1cnc2c1c(=O)n(Cc1ccccc1C#N)c(=O)n2C,0.49%
